Data on 92 compounds can be found in PubChem BioAssay AID738 (SRMLSC, 2007).

In all, about 98,000 compounds went through this assay and about 4,900 (5%) were called active. What follows is part of a selection rich in actives, with near analogues and random picks from the rest. Values without a mark were called inactive. Cut-off read from the data, not from the text of the source: active = inhibition above about 30%; inactive = the rest.

As a reminder, the inhibition is the relative decrease from the control value, in per cent.

The test in a line: growth inhibition of yeast control strain, primary screen, counter-screen for post-Golgi transport modulator project (AID 738). Conditions: efflux-deficient yeast background strain, growth absorbance A615, 16 h; at 10 µM; stronger effect = higher value.
Regarding `COC(=O)C1=C(C)Nc2ncnn2C1c1cccnc1` (configuration not stated), the inhibition was 15%. As for `COC(=O)c1ccc(C(=O)Nc2cc(Cl)ccc2Cl)cc1NC(=O)c1ccccc1C`, the inhibition was 1.48%.

In the case of `Cc1nc2cc(NC(=O)NCc3ccccc3)ccc2o1`, the inhibition was 12.9%.

As for `CCC(=O)OCc1c(C(F)(F)F)nn(C)c1Oc1cccc(C(F)(F)F)c1`, the inhibition is -7.2%. As for `COC(=O)c1ccc(Sc2ccc(F)cc2)c(N)c1`, the inhibition was 7.42%.

Turning to `COc1ccc2c(c1)CCc1c(C(=O)Nc3c(C)n(C)n(-c4ccccc4)c3=O)noc1-2`, the inhibition was 21%. Take `CSc1nc2ccccc2cc1/C=C(\C#N)c1ccc(Cl)cc1Cl`: the inhibition is 24.2%.

As for `CN1CCN(C(=O)C2C3C=CC(C3)C2C(=O)O)CC1` (configuration not stated), the inhibition is 36.6% (active). For `O=C(CSc1nnc(-c2cccs2)n1-c1ccccc1)NCc1ccco1`, the inhibition is 6.51%. Under `O=C(CSc1nnc(-c2ccco2)n1Cc1ccccc1)NC(=O)NCc1ccco1` stands -1.05%. As to `COc1ccc(C(=O)Nc2ncc3c(n2)-c2ccccc2CC3)cc1`, the inhibition is -6.73%.

`O=c1cc(CN2CCN(c3cccc(Cl)c3)CC2)c2cc3c(cc2o1)CCCC3`: the inhibition is 1.31%. For `CCN(CC)C(=O)CCC(=O)Nc1ccc(C(=O)OC)cc1`, the inhibition was 1.42%.

In the case of `CN1CCN(c2nc3c(c(=O)[nH]c(=O)n3C)n2Cc2cccc3ccccc23)CC1`, the inhibition is 9.64%. Turning to `O=C(CSc1nnc(-c2ccccc2)o1)N1CCOCC1`, the inhibition was 7.42%.

On to `COCc1cc(C)nc2sc(C(=O)NC3CCCCC3)c(N)c12`, for which the inhibition was 8.15%.

As to `CCOc1ccccc1Oc1cn[nH]c1-c1ccc(OC)cc1O`, the inhibition was 52.3% (active). The result for `CCCCN=C1N/C(=C\c2ccco2)C(=O)N1c1ccccc1` reads 13.4%; that for `O=C(OCC(O)C(O)COC(=O)c1ccccc1)c1ccccc1` (configuration not stated), 5.59%; that for `Cc1cc(C)nc(SC(C)C(=O)N/N=C/c2cccs2)n1` (configuration not stated), 6.8%. Under `Cc1n[nH]c(=S)n1/N=C/c1ccc(Br)o1` stands 49.4% (active); under `CN(C(=O)CSc1nc(C2CC2)nc2ccccc12)c1nc(-c2ccccc2)cs1`, 3.27%; under `COc1ccc(C2CC(c3ccccc3)Nc3ncnn32)cc1` (configuration not stated), 6.21%.

Take `O=C(CSc1nnc(-c2cccs2)n1Cc1ccccc1)N1CCc2ccccc2C1`: the inhibition is 40.2% (active). For `CCOC1CS(=O)(=O)CC1OCC` (configuration not stated), the inhibition is 8.62%. For `O=C(CNC(=O)OCc1ccccc1)Oc1cc2oc(=O)cc(-c3ccccc3)c2cc1Cl`, the inhibition is 34.6% (active).

Take `C=CCn1c(SCC(=O)NCc2ccccc2)nnc1-c1cc(Br)ccc1O`: the inhibition is 1.48%. On to `Cc1ccc(OC(=O)c2ccccc2C(=O)OCC(F)(F)C(F)F)cc1`, for which the inhibition was 5.33%. Take `COc1ccc(C(=O)CN(C(=O)c2ccc(Cl)cc2)N2C(=O)c3ccccc3C2=O)cc1`: the inhibition was -4.1%. Under `Cc1cccc(N(C(=O)Cc2cccs2)C(C(=O)NC2CCCC2)c2ccsc2)c1` (configuration not stated) stands 2.59%; under `CC(Oc1ccc(Cl)cc1Cl)C(=O)/C=C/N(C)C` (configuration not stated), 27.4%; under `COCCN1C(=O)c2oc3c(C)cc(C)cc3c(=O)c2C1c1cccc(O)c1` (configuration not stated), 4.63%. The result for `C/C(=N\NC(=O)c1ccccc1C)c1ccc(N2CCOCC2)cc1` reads -0.44%. On to `CCOC(=O)N1CCN(Cc2nc(N)nc(Nc3ccc(C)cc3)n2)CC1`, for which the inhibition is -1.25%.

Regarding `CCOC(=O)Cc1csc(NC(NC(=O)OCC)(C(F)(F)F)C(F)(F)F)n1`, the inhibition is -12.3%. Under `CCC(C)NC(=O)c1c(N)n(/N=C/c2cccs2)c2nc3ccccc3nc12` (configuration not stated) stands -2.86%.

For `COc1cc(OC)c(-n2c(C)cc(C=O)c2C)cc1Cl`, the inhibition was 20.4%. Regarding `CC1=CC(C)(C)N(C(=O)CSc2nccn2C)c2cc(C)ccc21`, the inhibition is 1.07%. Take `CCCOc1ccc(C2c3c(oc4cc(C)c(C)cc4c3=O)C(=O)N2CCCN2CCOCC2)cc1` (configuration not stated): the inhibition is 42.7% (active). Under `O=C(COC(=O)c1ccccc1SCC(=O)NC1CCCCC1)NC1CCCCC1` stands 0.43%; under `CC1CCN(CC(=O)c2c[nH]c3ccccc23)CC1`, 6.25%. For the compound `COCCn1c(CN(Cc2ccccc2)Cc2ccccc2)nc2c1c(=O)n(C)c(=O)n2C`, the inhibition was 14.8%. Consider `O=C(COc1ncnc2c(Cl)cc(Cl)cc12)N1CCN(S(=O)(=O)c2ccccc2)CC1`, for which the inhibition was 0.78%. Regarding `CC(=C1C(=O)c2ccccc2C1=O)N1CCN(c2ccccn2)CC1`, the inhibition was 2.92%. Under `CCn1c(C)nc2c1C(=O)c1ccccc1C2=O` stands 4.03%; under `CCC(c1nnnn1Cc1ccco1)N(Cc1cc2cc(OC)ccc2[nH]c1=O)C1CCCCC1` (configuration not stated), 29.9%. Consider `Cc1ccc(C2CC2C(=O)NN)cc1` (configuration not stated), for which the inhibition is -1.07%. For `Cc1ccc(NC(=O)N2CCC(C(=O)NCc3ccc(F)cc3)CC2)cc1`, the inhibition was 1.66%.

Consider `CCN(CC)S(=O)(=O)c1ccc2nc(COC(=O)c3n[nH]c4ccccc34)[nH]c2c1`, for which the inhibition is 7.74%.

As to `CC(Sc1nnc(Cc2ccc([N+](=O)[O-])cc2)o1)C(N)=O` (configuration not stated), the inhibition was 5.64%. The result for `COc1cc(OC)c(C(=O)NC2CCCCCC2)cc1OC` reads 46.5% (active); that for `COc1cccc(OCC(O)CN2CCN(CCO)CC2)c1` (configuration not stated), -4.45%; that for `C=CCOc1c2ccc(C(=O)N(CC)c3ccc(OC)cc3)cc2nn1C`, 7.7%. The result for `c1ccc(-c2cn3c(n2)CCc2ccc4cccnc4c2-3)cc1` reads 42.3% (active); that for `O=C(COC(=O)C12CC3CC(CC(C3)C1)C2)NCc1ccco1`, 17.3%; that for `O=C(Nc1ccc(Br)c2cccnc12)c1ccc(Cn2cc([N+](=O)[O-])cn2)o1`, 30.3% (active).

`CCCN(CCC)CCNC(=O)c1cc2c(C)nc3ccccc3c2o1`: the inhibition was -0.17%. Consider `CCOC(=O)N1CCN(C(=O)c2ccc3c(c2)N(Cc2ccc(C)cc2)CCS3)CC1`, for which the inhibition is 34.6% (active). For `Cn1cccc1C1(C(F)(F)F)NCCNC1=O` (configuration not stated), the inhibition is 48.1% (active). Under `CCOC(=O)C1(S(=O)(=O)c2ccc(Cl)cc2)CCN(Cc2ccccc2)CC1` stands 4.55%. `COc1cc(OC)c(C(=O)Nc2ccc(N(C)C)cc2)cc1OC`: the inhibition is 27.7%. Under `O=C(Nc1ccc2c(c1)OCCO2)c1ccncc1` stands 31.6% (active); under `CC(=O)c1cccc(NC(=O)Nc2ccc(C)cc2)c1`, 0.29%. On to `CC(C)C(C)NC(=O)COc1ncnc2ccccc12` (configuration not stated), for which the inhibition is 27.4%. The result for `CCNc1nc(N)nc(-c2cc(Cl)ccc2OC)n1` reads -4.76%. Turning to `CSc1nc2ccc(S(=O)(=O)N3CCc4ccccc43)cc2s1`, the inhibition was 52% (active). Turning to `COc1ccc(C(c2nnnn2Cc2cccs2)N2CCN(c3ccccc3)CC2)cc1OC` (configuration not stated), the inhibition is 11.7%. Consider `C=C(C)COc1ccc(-c2n[nH]c(C)c2-c2ccccc2OC)c(O)c1`, for which the inhibition is 7.96%.

With `Cc1cccc(NC(=S)N2CCC(c3nc4ccccc4s3)CC2)c1`, the inhibition was 10.4%. Under `CCC(C)(C)n1nnnc1C(c1cccs1)N1CCN(Cc2ccccc2)CC1` (configuration not stated) stands 3.99%; under `CCOc1ccc(N=C2NC(=O)S/C2=C\c2ccc(O)cc2)cc1`, 41.5% (active); under `C=CCNC(=O)c1cc2nc(C3CC3)cc(C(F)F)n2n1`, 11%. For the compound `COC(=O)c1cc(C(=O)OC)cc(N2C(=O)CC(N3CCN(c4ccccc4)CC3)C2=O)c1` (configuration not stated), the inhibition is -1.95%.

For the compound `CN(C)S(=O)(=O)c1ccc(N2CCCC2)c(C(=O)NCc2ccccc2)c1`, the inhibition was 4.17%. For the compound `Cc1cc(C(F)F)n2nc(C(=O)Nc3ccc(S(=O)(=O)NC45CC6CC(CC(C6)C4)C5)cc3)nc2n1`, the inhibition was 2.49%. Under `CC(=O)c1cc2c(cc1NC(=O)CN1CCCCCC1)OCO2` stands 5.16%; under `COc1cccc(CNCCc2c[nH]c3ccccc23)c1OCc1ccccc1F`, 15.9%; under `O=C(c1ccccc1)C(Cn1cncn1)C(Sc1ccccc1)c1ccccc1` (configuration not stated), 26.1%. Take `CN(C(=O)CSc1nnnn1-c1ccccc1)C1CCCCC1`: the inhibition was 38% (active). The result for `COc1ccc(C(=O)Nc2cc(C)ccc2NC(=O)COc2ccccc2)cc1` reads -12.5%; that for `COC(=O)Cc1nc2ccccc2[nH]1`, 0.73%. With `Cc1cc([N+](=O)[O-])c(-c2ccc(/C=N/n3cnnc3)o2)cc1Cl`, the inhibition is 19.7%. In the case of `Cc1ccccc1-n1c(C)cc(/C=N/NC(=O)c2ccc(CN3CCOCC3)cc2)c1C`, the inhibition was 7.99%.

`CCCCCn1c(SCCC(C)C)nc2c1c(=O)[nH]c(=O)n2C`: the inhibition was 35.5% (active).

Turning to `Cc1cc([N+](=O)[O-])c(N2CCC[C@@H]2C(=O)O)c([N+](=O)[O-])c1`, the inhibition is 18.4%. For the compound `CC(C)(CCl)C(=O)Nc1ccc(Sc2ccc(F)cc2)cc1`, the inhibition is 37.1% (active). Consider `CN(C(=O)CC(NC(=O)c1ccccc1)(c1ccccc1)c1ccccc1)c1ccccc1`, for which the inhibition is 25.4%. `Cc1ccc(NS(=O)(=O)c2c(C)[nH]c(=O)[nH]c2=O)cc1C`: the inhibition was 11.7%. Under `CCCC(C(=O)NCc1ccco1)N(C(=O)CNS(=O)(=O)c1ccccc1)C1CCCC1` (configuration not stated) stands -6.03%. For `O=C(CNC(=O)c1ccc(Cl)cc1Cl)NCC(=O)Nc1ccccc1N1CCOCC1`, the inhibition is 1.21%.

Take `COCCn1nnnc1C(c1ccccc1Cl)N1CCN(c2ccccc2OC)CC1` (configuration not stated): the inhibition was 3.75%. For `O=C(Nc1ccc(Cl)cc1)N1CCc2[nH]c3ccccc3c2C1`, the inhibition was 36.5% (active).
